HPGD block = qHTS Assay for Inhibitors of HPGD (15-Hydroxyprostaglandin Dehydrogenase). purified HPGD, NADH fluorescence kinetic, PGE2 substrate. Potency, µM, for the others: at the highest dose activity change, negative = inhibition, usual class: inhibitors. 150,000 compounds, 4.3% hits; active = well fitted inhibition curve with a large enough effect, not every such curve was filed as active; inconclusive = small, poorly fitted or top-dose-only effect, or another doubt; inactive = no such curve, though single readings can be large or run the other way; note: potency is the fitted concentration of half-maximal effect
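NADH formation kinetics: reaction with 30 uM PGE2 and 1 mM NAD+ (final), 20 nM enzyme, Tris-HCl pH 8 with Tween 20, after 15 min compound preincubation at room temperature. Fluorescence change, last versus first of five reads.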
ALOX12 inhib = qHTS Assay for Inhibitors of 12-hLO (12-human lipoxygenase); Polyunsaturated fatty acid lipoxygenase ALOX12 (Homo sapiens), P18054; purified 12-hLO, xylenol orange hydroperoxide absorbance; Potency, µM (series often up to 57.1 µM), for the others: at the highest dose activity change, negative = inhibition, usual class: inhibitors; 150,000 compounds, 0.12% hits; AID 1452, 2008; note: potency is the fitted concentration of half-maximal effect; nearly all actives have a fitted effect of over 55% in size
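Hydroperoxide formation by human 12-lipoxygenase from 40 uM arachidonic acid was followed colorimetrically via ferric-xylenol orange complex, using the 573/405 nm absorbance ratio. Enzyme concentration was 150 nM, with 30 min reaction at room temperature.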
NPSR antagonist = qHTS Assay for Antagonists of the Neuropeptide S Receptor: cAMP Signal Transduction. Q6W5P4. CHO-NPSR cells, cAMP TR-FRET, antagonist mode. Potency, µM (top dose mostly 38.3 µM), inactives show at the highest dose activity change, negative = inhibition, hits mostly inhibitors. 220,000 compounds, 1% hits. AID 1461, 2008; note: potency is the fitted concentration of half-maximal effect; nearly all actives have a fitted effect of over 50% in size
Target sequence (Q6W5P4 whole entry, looked up): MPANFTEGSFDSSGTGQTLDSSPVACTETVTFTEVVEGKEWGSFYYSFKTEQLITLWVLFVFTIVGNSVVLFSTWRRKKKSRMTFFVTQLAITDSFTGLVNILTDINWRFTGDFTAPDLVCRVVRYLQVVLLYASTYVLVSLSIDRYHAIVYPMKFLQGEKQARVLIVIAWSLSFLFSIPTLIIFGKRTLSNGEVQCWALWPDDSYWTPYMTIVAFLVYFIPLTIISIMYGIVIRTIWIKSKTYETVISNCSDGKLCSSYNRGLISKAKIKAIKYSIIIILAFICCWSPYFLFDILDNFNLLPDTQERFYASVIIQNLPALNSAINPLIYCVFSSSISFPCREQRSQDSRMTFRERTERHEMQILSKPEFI
IMPase inh = qHTS Assay for Identifying the Cell-Membrane Permeable IMPase Inhibitors; Inositol monophosphatase 1 (Rattus norvegicus), P97697; CHO-M1 cells, IP1 accumulation, HTRF TR-FRET ratio; inhibition (IP1 accumulation), % at 46.1 µM; 120,000 tested, under 10 active; AID 901, 2007; active = well fitted curve in the direction sought with a large enough effect in the signal ratio, not every such curve was filed as active; inconclusive = small, poorly fitted or top-dose-only effect, or a change in a side signal; inactive = no such curve, though single readings can be large or run the other way; the % refers to the signal ratio;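 note: cells stimulated with carbachol in lithium chloride buffer; plate controls were DMSO basal wells for no effect and reference inhibitor wells for full effect; higher means more IMPase inhibition seen as more IP1 and lower FRET ratio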
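Seeded CHO-M1 cells were dosed with compound at up to 46 uM, stimulated with carbachol for 30 min, then lysed in IP-One detection reagents. Higher IP1 lowers the TR-FRET signal.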
IMPase Li inh = qHTS Assay for Identifying the Cell-Membrane Permeable IMPase Inhibitors: Potentiation with Lithium | CHO-M1 cells, IP1 TR-FRET (IP-One), carbachol + lithium | Potency, µM (top dose mostly 59.4 µM), for the others: top-dose activity, negative = IMPase inhibition, usual class: inhibitors | 210,000 compounds, 0.35% hits;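 note: IP1 builds up when IMPase is blocked and the TR-FRET signal falls; potency is the fitted concentration of half-maximal effect; plate controls were basal vehicle for no effect and high inhibitor control for full effect; nearly all actives have a fitted effect of over 50% in size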
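CHO cells stably expressing M1 receptor (2000/well, cultured 16–30 h) treated 30 min at 37C with compound plus low lithium. Cytosolic IP1 by TR-FRET (665/620 ratio and 620 channel) after 10 min lysis; AC50 by Hill fit.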
ALDH1A1 block = qHTS Assay for Inhibitors of Aldehyde Dehydrogenase 1 (ALDH1A1); Purified ALDH1A1, NADH fluorescence, propionaldehyde substrate; Potency, µM (top dose mostly 75.3 µM), inactives show at the highest dose activity, negative = inhibition, usual class: inhibitors; 220,000 compounds, 7.3% hits; AID 1030, 2008; active = well fitted inhibition curve with a large enough effect, not every such curve was filed as active; inconclusive = small, poorly fitted or top-dose-only effect, or another doubt; inactive = no such curve, though single readings can be large or run the other way;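 note: potency is the fitted concentration of half-maximal effect; plate controls were no enzyme wells and a reference inhibitor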
Active calls of the source: *; [ ] = another dose, or the depositor's remark. Shown are actives, neighbours in structure and some others; about 8.9% of the full set was active somewhere. Unless noted, calls come from the whole dose curve; as a rule, active = well fitted curve in the direction sought with a large enough effect; inconclusive = small, poorly fitted or top-dose-only effect, or another doubt; inactive = no such curve, though single readings can be large; an effect the other way counts as inactive or inconclusive. Unless noted, % is set by controls: 0 for no effect and ±100 for the full control effect.

Results for O=C(NCCN1CCOCC1)c1ccc(Cc2nc3ccccc3[nH]2)cc1 ?
HPGD block: -10.7%; ALOX12 inhib: -0.5%; ALDH1A1 block: 4.9%

Results for CC(=O)Oc1cccc(N2C(=O)c3ccccc3C2=O)c1 ?
HPGD block: -7.4%; ALOX12 inhib: -1.4%; NPSR antagonist: 9.1%; IMPase Li inh: 1.6%; ALDH1A1 block: -14.5%

Results for Cc1ccc(Cn2c(O)c(N=NC(=S)Nc3ccccc3F)c3ccccc32)cc1 ?
NPSR antagonist: -13.6%; IMPase Li inh: 8.0%; ALDH1A1 block: 11.2µM*

What do the screens show for `[O-]/C(=C(\C(=S)NCc1ccc2c(c1)OCO2)[n+]1ccccc1)c1ccc(Cl)s1`?
NPSR antagonist: -15.4%; IMPase Li inh: 8.8%; ALDH1A1 block: 15.8µM*

Results for CN1CCN(CC(=O)N/N=C\c2c[nH]c3ccccc23)CC1 ?
HPGD block: -20.2%; ALOX12 inhib: -0.8%; NPSR antagonist: 21.9%; IMPase Li inh: -4.9%; ALDH1A1 block: -1.0%

What do the screens show for `COC(=O)c1cc(C(=O)Nc2nnc(CC(C)(C)C)s2)cc([N+](=O)[O-])c1`?
HPGD block: 15.8µM*; ALOX12 inhib: 6.2%; NPSR antagonist: -26.0%; IMPase inh: -1.7; IMPase Li inh: -3.2%; ALDH1A1 block: 25.1µM*

Results for O=C(O)CCc1ccc(-c2ccccc2)o1 ?
HPGD block: -25.3%; ALOX12 inhib: -7.1%; NPSR antagonist: -7.3%[46.1 µM]; IMPase inh: -3.1; IMPase Li inh: 13.4%[38.3 µM]; ALDH1A1 block: 3.55µM*

What do the screens show for `COc1ccc2c(c1OC)C(=O)N(c1cccc(C)c1)C2=O`?
HPGD block: -13.1%; ALOX12 inhib: -4.4%; NPSR antagonist: -25.5%[46.1 µM]; IMPase inh: inconclusive; IMPase Li inh: 0.1%[38.3 µM]; ALDH1A1 block: 5.01µM*

What do the screens show for `CCn1c(C)nc2cc(C(=O)NNC(=S)Nc3ccccc3)ccc21`?
NPSR antagonist: 12.6%; IMPase Li inh: 2.7%; ALDH1A1 block: 2.2%

Results for Clc1ccc(C[n+]2cc(-c3ccccc3)n3c2CCCCC3)c(Cl)c1 ?
NPSR antagonist: -28.6%; IMPase Li inh: 26.0%; ALDH1A1 block: 4.3%

How did Cc1ccccc1OCc1nc(-c2cccnc2)no1 do in these assays?
NPSR antagonist: -4.9%; IMPase Li inh: 31.4%; ALDH1A1 block: -6.1%

What do the screens show for `COCCNc1nc(-c2cc(C)n(CCc3ccc(OC)cc3)c2C)cs1`?
NPSR antagonist: 4.4%; IMPase Li inh: 8.6%; ALDH1A1 block: 10µM*

How did O=C(Nc1ccc(Cl)cn1)C1COc2ccccc2O1 (configuration not stated) do in these assays?
NPSR antagonist: 23.8%; IMPase Li inh: 4.3%; ALDH1A1 block: 22.4µM*

How did COc1ccc(N2C(=O)CC(NNc3nc4ccccc4s3)C2=O)cc1 (configuration not stated) do in these assays?
NPSR antagonist: -10.9%

What do the screens show for `Cc1nn(-c2ccccc2)c(Cl)c1/C=N/Nc1ccc(S(=O)(=O)Nc2ccccc2C(=O)O)cc1[N+](=O)[O-]`?
HPGD block: 15.8µM*; ALOX12 inhib: inconclusive; NPSR antagonist: -18.7%[46.1 µM]; IMPase inh: -0.8; IMPase Li inh: 9.6%[38.3 µM]; ALDH1A1 block: inconclusive

Results for CC(C)C(CCNC(=O)CC(Cc1ccccc1)c1ccco1)c1ccco1 (configuration not stated) ?
HPGD block: -22.9%; ALOX12 inhib: inconclusive; NPSR antagonist: inconclusive; IMPase inh: 3.4; IMPase Li inh: 21.7%[38.3 µM]; ALDH1A1 block: inconclusive

What do the screens show for `COC(=O)c1cc(NC(=O)c2cccc(Cl)c2)c(=O)oc1/C=C/Nc1cc(C)cc(C)c1`?
NPSR antagonist: -2.2%; IMPase Li inh: -2.1%; ALDH1A1 block: -6.5%

How did O=C(Nc1nnc(-c2ccco2)o1)c1ccc(S(=O)(=O)N2CCCC2)cc1 do in these assays?
NPSR antagonist: -21.8%; IMPase Li inh: 4.0%; ALDH1A1 block: 35.5µM*
